# Assay outcomes as filed in PubChem BioAssay.
# The list is not random: actives were taken first. Their share in the collection is about 9.2%.
# FLuc modulator = firefly luciferase modulation, counter-screen for miR-21 project; 360,000 compounds, 6.9% hits; Potency, µM (top dose mostly 57.5 µM), for the others: at the highest dose activity change, negative = inhibition, hits mostly inhibitors; purified FLuc, Km substrates, luminescence inhibition; AID 588342;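 further: plate controls were vehicle for no effect and reference inhibitor for full effect; nearly all actives have a fitted effect of over 55% in size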
# Target sequence (P08659 whole entry, looked up): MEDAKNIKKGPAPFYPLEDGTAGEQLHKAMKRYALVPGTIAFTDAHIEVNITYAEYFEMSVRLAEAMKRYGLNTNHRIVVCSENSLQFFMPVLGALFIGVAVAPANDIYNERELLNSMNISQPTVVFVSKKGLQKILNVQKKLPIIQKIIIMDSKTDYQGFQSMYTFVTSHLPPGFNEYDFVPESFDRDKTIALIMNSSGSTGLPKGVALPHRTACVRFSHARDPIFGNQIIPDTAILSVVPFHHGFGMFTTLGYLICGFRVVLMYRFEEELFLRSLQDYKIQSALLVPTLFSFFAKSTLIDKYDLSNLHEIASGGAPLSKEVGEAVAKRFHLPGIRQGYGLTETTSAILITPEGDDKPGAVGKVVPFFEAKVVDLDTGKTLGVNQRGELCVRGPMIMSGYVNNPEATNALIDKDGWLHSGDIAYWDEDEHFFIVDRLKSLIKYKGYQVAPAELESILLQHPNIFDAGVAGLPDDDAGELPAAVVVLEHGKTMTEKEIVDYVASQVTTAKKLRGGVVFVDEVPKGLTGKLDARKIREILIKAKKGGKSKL
#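 Biochemical qHTS of compounds, final roughly 60 µM downward over six points, against 10 nM purified firefly luciferase using Km concentrations of substrates (10 uM D-luciferin, 10 uM ATP) in Tris acetate pH 7.5 buffer; luminescence output.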
# SMN2 splice up = enhancers of SMN2 splice variant expression; HEK293 SMN2-luciferase splicing reporter, luminescence, 30-36 h; Potency, µM (top dose mostly 46.1 µM), for inactives: at the top dose activity change, positive = activation, actives largely listed as activators; 210,000 compounds, 2.8% hits; further: % of control where 0% means no effect; nearly all actives have a fitted effect of over 55% in size
#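 HEK293 cells carry an SMN2 […]–luciferase reporter in which exon 7 inclusion puts luciferase in frame. Cells were plated 10-12 h before compound addition, then incubated 30-36 h at 37C. ONE-Glo luminescence was read; sodium butyrate at 4.5 mM final served as control.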
# Rab9 promoter act = activators of Rab9 promoter | Huh7 Rab9 promoter-luciferase reporter, luminescence, 24 h | Potency, µM (top dose mostly 9.22 µM), for the others: top-dose activation, negative = inhibition, usual class: activators | 320,000 compounds, 2.8% hits; further: % of control where 0% means no effect; nearly all actives have a fitted effect of over 60% in size
#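 Luminescence from Amplite-detected luciferase (10 minutes, ambient) reports Rab9 promoter activation. Before that, stable Rab9-luciferase Huh7 cells (1500/well, reduced-serum OP-MEM I plus 10% FBS) were exposed to compound for 24 hours at 37C.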
# NPC1 prom act = NPC1 promoter activation; Huh7 NPC1 promoter luciferase reporter, 24 h; Potency, µM (doses to about 9.22 µM), inactives show at the highest dose activation, most hits filed as activators; 320,000 compounds, 2.4% hits; AID 485313; further: % of control where 0% means no effect; nearly all actives have a fitted effect of over 60% in size
#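 NPC1 promoter–luciferase Huh7 cells; 24 h compound; luminescence.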
# ELG1 genotox = induces genotoxicity in HEK293T cells with luciferase-tagged ELG1 | HEK293T ELG1-luciferase reporter, luminescence, 16 h | Potency, µM (highest dose often 46 µM), for the others: top-dose activity change, positive = activation, most hits filed as activators | 330,000 compounds, 1.3% hits | AID 504466; further: % of control where 0% means no effect; nearly all actives have a fitted effect of over 60% in size
#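 ELG1-luciferase HEK293T cells, 2,000/well; compound pinned in; 16 hr, 37 °C, 5% CO2; ONE-Glo, 30 min RT; luminescence on CCD imager.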
# ELG1 DNA repair = ELG1-dependent DNA repair inhibition. HEK293T ELG1-luciferase reporter, luminescence, 16 h; DNA damage induced by 5-fluorouridine. Potency, µM (doses to about 46.1 µM), for the others: at the highest dose activity change, negative = inhibition, hits mostly inhibitors. 330,000 compounds, 2.3% hits; further: on the % scale 0 is the no-effect control and ±100 the full control effect; nearly all actives have a fitted effect of over 55% in size
#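 DMSO vehicle served as the neutral condition. Each well held 2,000 cells given 5-fluorouridine plus compound; after 16 hr at 37 °C/5% CO2, ONE-Glo was added and luciferase measured 30 min later.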
# The depositor's hits bear a star; ? = inconclusive; nt = not tested or not shown; [ ] = remark or other dose. The call rests on the fitted dose curve; in most records, active means well fitted curve in the direction sought with a large enough effect; inconclusive means small, poorly fitted or top-dose-only effect, or another doubt; inactive means no such curve, though single readings can be large; an effect the other way counts as inactive or inconclusive. Potency means the concentration at half of the fitted maximal effect.
SMILES,FLuc modulator,SMN2 splice up,Rab9 promoter act,NPC1 prom act,ELG1 genotox,ELG1 DNA repair
Cc1nc2cc(NC(=O)Nc3ccccc3Cl)ccc2n1C,0.38µM*,nt,0.89µM*,0.089µM*,0.92µM*,?
O=C(N/N=C/c1ccncc1)c1ccccc1OCc1ccc(Br)cc1,?,-10%,-7%,-10%,-6%,7.3µM*
O=C(Nc1ccc2oc(-c3ccccc3F)nc2c1)c1ncn[nH]1,2.1µM*,14µM*,0.5µM*,0.35µM*,?,?
CN(C(=O)C1CCC(=O)N(Cc2cccc(F)c2)C1)C1CCCCC1 (stereo not drawn),17µM*,nt,2.5µM*,3.2µM*,?,?
Cc1c(NC(=O)c2ccc3c(c2)OCO3)cccc1-c1nc2ncccc2o1,?,-26%,-1%,-2%,3%,?
COc1ccc(/C=N/Nc2ncnc3sc(C)c(C)c23)cc1,19µM*,6%,-4%,2%,5%,11%
COc1ccc(C(=O)Sc2ccc(Cl)cc2)cc1OC,2.7µM*,3%,-4%,-14%,-1%,8%
CCc1ccccc1Nc1nc(-c2cccnc2)cs1,?,nt,?,28%,-4%,?
CCc1ccc(C(=O)Nc2ccc(C)c(NS(C)(=O)=O)c2)cc1,12µM*,nt,13%,?,1%,?
Cc1oc2c(c1C(=O)c1ccccc1)C(=O)C(=O)c1ccccc1-2,-5%,-93%,8%,-46%,-19%,?
FC(F)(F)c1ccc(NC(=S)NC2CCCCC2)cc1,?,16µM*,23%,8%,-13%,-2%
Cc1cc(C)cc(N2CC(C(=O)NC3CCCCC3)CC2=O)c1 (stereo not drawn),1%,nt,0%,2%,2%,?
O=C(c1cc(-c2ccccc2O)on1)N1CCc2ccccc2C1,?,21%,6%,-5%,16%,?
O=C(Nc1ccc2c(c1)N(S(=O)(=O)c1cccs1)CCC2)c1c(F)cccc1Cl,2%,nt,-4%,-4%,-9%,?
Cc1ccnc(NC(=O)CCNC(=O)c2ccc(Cl)cc2)c1,1%,nt,-3%,4%,11%,2%
COC(=O)c1cc(-c2ccc(Cl)cc2Cl)n[nH]1,15µM*,21%,-2%,1%,?,?
O=C(NCC1CCCO1)c1ccc(-c2ccccc2Cl)o1 (stereo not drawn),17µM*,nt,2.8µM*,3.5µM*,?,?
CCN(CC)c1ccc(NC(=O)c2ccco2)c(C)c1,-19%,-5%,1%,10%,?,?
Cc1cc(C)c(C)c(S(=O)(=O)NCCCN2CCCC2=O)c1C,-3%,nt,8%,-3%,7%,4%
O=C(Nc1ccc(N2CCCC2=O)cc1)c1cccc(F)c1,5.4µM*,7.1µM*,3.2µM*,1.6µM*,2.9µM*,?
Cc1ccc(S(=O)(=O)N(C)C)cc1NC(=O)COC(=O)C1CCN(S(=O)(=O)c2cccs2)CC1,-1%,nt,0%,0%,-1%,24%
CC(C)Cn1cc(NC(=O)NCc2cccc(Cl)c2)c2ccccc2c1=O,3%,nt,nt,nt,nt,nt
Cc1ccc2oc(-c3cccc(NC(=O)C4CCCO4)c3)nc2c1 (stereo not drawn),4.3µM*,13µM*,18%,18%,21µM*,?
COC1=C(c2ccccc2)C(=O)c2ccccc2C1=O,-15%,-19%,13%,-1%,-8%,-11%
CC12CCC(C(=O)N/N=C/c3ccc(O)cc3O)(OC1=O)C2(C)C (stereo not drawn),-3%,nt,-21%,-14%,11%,13µM*
COc1ccc(C(=O)O)cc1S(=O)(=O)NCc1ccncc1,nt,nt,nt,nt,1%,8%
CCOC(=O)c1sc(=NC(=O)c2cc(OC)c(OC)c(OC)c2)n(C)c1C,0%,-5%,-1%,-3%,7%,-2%
CCOC(=O)c1c(C)n(-c2ccc(C)cc2)c2c(C(C(C)=O)C(=O)O)c(Br)c(O)c(O)c12 (stereo not drawn),-3%,?,2%,5%,-1%,-16%
